In test [1] the test system is Human papillomavirus type 1a protein E7 (residues 44-93). Nature of the test: HPV1a E7 fragment binders on microarrays, primary screen, biochemical, small-molecule microarray, residues 44-93, 635 nm fluorescence (AID 1108).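 Note: E7 fragment applied at 1 µg/mL in TBST for 1 h at 4 C; score combines spot fluorescence with its signal to noise ratio.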 As to conditions: small-molecule microarray binding, fluorescence 635 nm; higher = more signal.
A short description of test [2]: modulators of HCV replicon luciferase signal, primary screen, HCV replication inhibitor project, Huh7 cells, luciferase reporter (AID 1109).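 Note: huh7 hepatoma cells harbouring a luciferase neomycin HCV replicon reporter; luciferase luminescence as measure of HCV replicon replication; test concentration not given here.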 As to conditions: 48 h, higher = more signal.
In test [3] the target is Left-right determination factor 2 (Homo sapiens) (UniProt O00292). Put plainly: LEFTY2 binders on small-molecule microarrays, primary screen, biochemical, small-molecule microarray, 635 nm fluorescence scan (AID 1110). Conditions: LEFTY2 binding, higher = more signal.
Test [4] addresses Calmodulin-1 (Homo sapiens) (UniProt P0DP23). Nature of the test: CALM1 binders on microarrays, EGTA buffer, profiling panel, biochemical, small-molecule microarray, Cy5-labelled CALM1 (AID 1111).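 Note: labelled calmodulin applied in Tris saline Tween buffer holding calcium plus EGTA and DTT.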 As to conditions: Cy5-CALM1 binding fluorescence, higher = more signal.
For test [5] the target is unchanged. Nature of the test: calcium-bound CALM1 binders on microarrays, profiling panel, artefact control for SMM control-protein annotation, biochemical, small-molecule microarray, Cy5-labelled CALM1, plus calcium (AID 1112).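 Note: score merges spot fluorescence with signal to noise from triplicate slides.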 Conditions: Cy5-CALM1 binding fluorescence, higher = more signal.
Test [6] in a line: small-molecule microarray binders of probe aWnt5a, primary screen, biochemical, biotinylated probe, 635/667 nm fluorescence (AID 1113).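 Note: score merges 667 nm fluorescence intensity with signal-to-noise per printed feature.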 As to conditions: higher = more signal.
A short description of test [7]: small-molecule microarray binders of probe aShh, primary screen, biochemical, biotinylated probe, 635/667 nm fluorescence (AID 1114).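 Note: probe is biotin-labelled aShh protein from a stem cell growth factor screen; measures binding of labelled protein to compounds printed on the slide; score merges feature fluorescence at 667 nm with signal-to-noise.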 As to conditions: higher = more signal.
Test [8] is described as follows: small-molecule microarray binders of probe aNog, primary screen, biochemical, biotinylated probe, 635/667 nm fluorescence (AID 1115).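 Note: probe is biotinylated aNog protein used at 0.15 µg/mL for 1 h at 4 C; z-score combines 667 nm fluorescence of each spot with its signal to noise.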 As to conditions: higher = more signal.
Test [9] deals with Torsin-1A-interacting protein 1 (Homo sapiens) (UniProt Q5JTV8). Put plainly: LAP1 binders from COS7 cell lysate, primary screen, small-molecule microarray, 635/667 nm fluorescence (AID 1116). As to conditions: COS7-hLAP1 lysate binding, 635 nm fluorescence, higher = more signal.
The target of test [10] is Alpha-bungarotoxin (Bungarus multicinctus) (UniProt P60615). Put plainly: alpha-bungarotoxin binders on microarray, profiling panel, artefact control for SMM control protein annotation, biochemical, small-molecule microarray, Alexa647 label, 635/667 nm fluorescence (AID 1117). Conditions: alpha-BTX-A647 binding fluorescence, higher = more signal.
In another test the target is Albumin (Bos taurus) (UniProt P02769). Put plainly: bovine serum albumin binders on microarray, profiling panel, artefact control for SMM control protein annotation, biochemical, small-molecule microarray, Alexa647 label, 635/667 nm fluorescence (AID 1118).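 Note: score merges 667 nm emission intensity and signal-to-noise per printed compound spot.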 Conditions: BSA-A647 binding, fluorescence 635 nm, higher = more signal.
Test [11] can be described thus: small-molecule microarray binders of probe aXIP, primary screen, biochemical, NeuroSMM set, 635/667 nm fluorescence (AID 1119).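 Note: probe is the protein aXip251-270 applied at 1 µg/mL to compound-printed slides; binding of probe to printed compounds measured as 667 nm fluorescence plus signal to noise.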 Conditions: higher = more signal, called active from +8 up or from −8 down.
Test [12] in a line: small-molecule binders of probe aNOTCH3, primary screen, biochemical, small-molecule microarray, 635/667 nm fluorescence (AID 1120).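 Note: probe is a biotin-tagged antibody raised against NOTCH3 rather than NOTCH3 protein; score merges spot fluorescence near 667 nm with spot signal to noise.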 Conditions: higher = more signal.
A short description of test [13]: small-molecule binders of probe aNOTCH2, primary screen, biochemical, small-molecule microarray, 635/667 nm fluorescence (AID 1121).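 Note: score merges feature fluorescence read at 667 nm with its signal to noise.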 Conditions: higher = more signal.
Test [14] has as its target Carbonic anhydrase 2 (Homo sapiens) (UniProt P00918). Nature of the test: CAII small-molecule binders, profiling panel, biochemical, small-molecule microarray, Alexa647-labelled CAII (AID 1122). Conditions: CAII-A647 binding fluorescence, higher = more signal.
Test [15] can be described thus: COS7 lysate on small-molecule microarray, probe aHis, 635 nm (AID 1123).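 Note: z-score combines 667nm fluorescence intensity with signal-to-noise per printed compound spot.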 Conditions: COS7 cell lysate, fluorescence, higher = more signal.
Test [16] is described as follows: compound binding in COS7 lysate, probe aLAP1, primary screen, cell lysate, small-molecule microarray (AID 1124).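 Note: lysate comes from COS7 cells expressing LAP1 and is applied at 0.3 µg/mL; score merges spot fluorescence near 667 nm with signal-to-noise over triplicate slides.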 Conditions: probe aLAP1, fluorescence, higher = more signal.
Another test concerns Sam68 (KHDRBS1). Nature of the test: Sam68 small-molecule binders, primary screen, biochemical, small-molecule microarray, 635 nm fluorescence (AID 1125).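 Note: score merges 667 nm channel intensity with signal to noise over triplicate slides.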 Conditions: small-molecule microarray binding, higher = more signal.
Test [17] relates to Chordin-like protein 2 (CHRDL2). Nature of the test: CHRDL2 small-molecule binders, primary screen, biochemical, small-molecule microarray, 635 nm fluorescence (AID 1126).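 Note: printed compound slides probed with Chrdl2 protein at 4 µg/mL for 1 h at 4 C; score merges 667 nm emission intensity with signal to noise over three replicate slides.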 Conditions: small-molecule microarray binding, fluorescence 635 nm; higher = more signal.
Test [18] concerns the target Concanavalin-A (Canavalia ensiformis) (UniProt P02866). Nature of the test: ConA small-molecule binders, primary screen, artefact control for SMM control protein annotation, biochemical, small-molecule microarray, Alexa647 label, 635 nm (AID 1127).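 Note: z combines 667 nm emission intensity with signal-to-noise across three replicate slides.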 Conditions: ConA-A647 binding fluorescence, higher = more signal.

Activity calls are given as the source filed them.

The text below walks through data of PubChem BioAssay.

Alpha-bungarotoxin (Bungarus multicinctus), sequence (P60615 whole entry, looked up): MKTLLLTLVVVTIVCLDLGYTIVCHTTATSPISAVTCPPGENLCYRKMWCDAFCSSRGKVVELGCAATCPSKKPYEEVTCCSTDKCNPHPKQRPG
Torsin-1A-interacting protein 1 (Homo sapiens), sequence (Q5JTV8 whole entry, looked up): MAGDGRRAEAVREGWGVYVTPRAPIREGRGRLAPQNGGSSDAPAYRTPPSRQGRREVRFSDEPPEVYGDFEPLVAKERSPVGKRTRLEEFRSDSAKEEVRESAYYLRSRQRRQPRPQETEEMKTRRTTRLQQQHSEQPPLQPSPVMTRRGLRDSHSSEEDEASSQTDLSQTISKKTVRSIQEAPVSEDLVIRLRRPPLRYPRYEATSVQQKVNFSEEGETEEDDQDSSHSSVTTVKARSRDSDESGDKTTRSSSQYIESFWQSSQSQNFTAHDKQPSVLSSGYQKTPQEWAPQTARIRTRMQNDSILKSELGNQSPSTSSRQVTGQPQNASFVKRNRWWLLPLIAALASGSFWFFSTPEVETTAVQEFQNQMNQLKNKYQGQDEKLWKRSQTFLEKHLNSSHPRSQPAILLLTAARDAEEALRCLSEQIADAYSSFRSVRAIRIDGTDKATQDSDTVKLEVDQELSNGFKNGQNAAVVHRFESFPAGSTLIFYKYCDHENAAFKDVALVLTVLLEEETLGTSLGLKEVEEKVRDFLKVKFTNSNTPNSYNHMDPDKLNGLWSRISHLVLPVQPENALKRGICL
Left-right determination factor 2 (Homo sapiens), sequence (O00292 whole entry, looked up): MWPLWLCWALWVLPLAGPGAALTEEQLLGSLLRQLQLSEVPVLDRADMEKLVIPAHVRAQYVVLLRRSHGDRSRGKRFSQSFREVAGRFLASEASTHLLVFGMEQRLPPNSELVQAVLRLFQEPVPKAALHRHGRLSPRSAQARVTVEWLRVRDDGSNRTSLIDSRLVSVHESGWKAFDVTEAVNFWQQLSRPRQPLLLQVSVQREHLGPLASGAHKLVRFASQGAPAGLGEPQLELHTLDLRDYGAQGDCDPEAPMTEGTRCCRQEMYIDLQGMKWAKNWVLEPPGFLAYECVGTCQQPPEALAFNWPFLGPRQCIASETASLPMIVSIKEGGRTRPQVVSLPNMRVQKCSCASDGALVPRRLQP
Concanavalin-A (Canavalia ensiformis), sequence (P02866 whole entry, looked up): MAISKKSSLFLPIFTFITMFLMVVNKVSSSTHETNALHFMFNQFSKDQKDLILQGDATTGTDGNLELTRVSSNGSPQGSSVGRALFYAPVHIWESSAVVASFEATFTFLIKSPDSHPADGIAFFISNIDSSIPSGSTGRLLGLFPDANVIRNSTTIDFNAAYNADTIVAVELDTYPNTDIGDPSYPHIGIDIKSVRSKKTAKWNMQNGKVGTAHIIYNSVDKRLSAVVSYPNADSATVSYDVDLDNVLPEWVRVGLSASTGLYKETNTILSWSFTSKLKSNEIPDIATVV
Albumin (Bos taurus), sequence (P02769 whole entry, looked up): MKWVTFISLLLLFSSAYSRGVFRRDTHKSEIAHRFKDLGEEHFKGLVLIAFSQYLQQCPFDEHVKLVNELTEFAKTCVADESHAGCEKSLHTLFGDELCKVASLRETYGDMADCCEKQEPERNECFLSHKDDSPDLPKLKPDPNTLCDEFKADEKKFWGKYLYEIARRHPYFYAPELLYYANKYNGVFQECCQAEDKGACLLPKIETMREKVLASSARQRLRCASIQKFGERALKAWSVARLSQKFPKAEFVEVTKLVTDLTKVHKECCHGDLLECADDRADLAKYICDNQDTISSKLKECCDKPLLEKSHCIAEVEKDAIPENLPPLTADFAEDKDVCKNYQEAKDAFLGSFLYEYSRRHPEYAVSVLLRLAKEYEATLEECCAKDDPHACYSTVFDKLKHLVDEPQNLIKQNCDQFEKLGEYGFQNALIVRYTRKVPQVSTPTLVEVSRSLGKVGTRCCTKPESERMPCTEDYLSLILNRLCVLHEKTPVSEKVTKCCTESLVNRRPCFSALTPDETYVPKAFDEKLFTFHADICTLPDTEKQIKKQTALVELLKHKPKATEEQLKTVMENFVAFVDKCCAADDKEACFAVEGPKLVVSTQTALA

For the molecule `COc1ccccc1CN1C(=O)c2ccccc2[C@](Cc2ccccc2I)(C(=O)NC2CC2)[C@@H]1c1ccc(CO)cc1`, the composite z-score is 1.43 in test [1]; 0.471 in test [3]; 0.654 in test [4]; -0.265 in test [5]; 0.0704 in [6]; 0.242 in [7]. Also, the composite z-score was -0.354 in test [8]; 1.69 in test [9]; 1.38 in test [10]; 0.0506 with Albumin (Bos taurus); -0.0208 in [12]; -0.0878 in test [13]. Also, the composite z-score is 0.548 in [14]; 2.11 in test [15]; 0.524 in test [16]; 1.32 in the test on Sam68 (KHDRBS1); 0.245 in test [17]; 1.14 in [18]. The same molecule had a z-score in test [2] of -1.93. Further, the composite Z-score in test [11] is 0.0161 (inactive).
In the case of `[N-]=[N+]=NCc1ccccc1C[C@]1(C(=O)NCC(O)CO)COC(c2ccc(OCCCO)cc2)=N1` (stereo not given in full), the composite z-score in test [1] is 0.912; in [3], -0.645; in test [4], 2.44; in test [5], 0.911; in [6] it was 0.188; in [7], -0.0341. The composite z-score turned out to be 1.17 in [8]; 3.34 in test [9]; 3.01 in [10]; 1.03 with Albumin (Bos taurus); 0.0566 in [12]; 0.446 in test [13]. The composite z-score was 0.8 in [14]; 3.3 in test [15]; 1.38 in test [16]; 1.12 in the test on Sam68 (KHDRBS1); -1.37 in [17]; 0.954 in test [18]. The z-score in test [2] was -1.84. For the same molecule, the composite Z-score in test [11] is 0.621 (inactive).
Regarding `O=C1O[C@@H](c2ccccc2)[C@@H](c2ccccc2)N2[C@@H](c3ccc(O)cc3)[C@]3(C(=O)Nc4ccccc43)[C@@H](C(=O)NC[C@H](O)c3ccccc3)[C@H]12`, the composite z-score in test [1] was 1.13; in [3] it was 0.091; in test [4] it was 0.843; in [5] it was 0.713; in [6] it was -0.0659; in test [7], -0.0232. The composite z-score is -0.0899 in test [8]; 0.137 in [9]; 0.262 in test [10]; 0.726 with Albumin (Bos taurus); -0.242 in test [12]; -0.0885 in [13]. For the same molecule, the composite z-score in [14] is 0.699; in [15], 1.66; in [16], -0.238; with Sam68 (KHDRBS1), 0.607; in test [17] it was 0.458; in test [18], 0.442. This molecule also showed a z-score in test [2] of -0.427. In addition, in test [11], the composite Z-score was 0.0895 (inactive).
In the case of `CCCCN1CC=CC23O[C@@H]4C=CCCOC(=O)C4[C@H]2C(=O)N(CCCO)[C@@H]3C1=O` (stereo not given in full), the composite z-score in [1] is -0.73; in test [3] it was -0.513; in test [4], -0.479; in [5], -0.503; in test [6], -0.196; in test [7] it was -0.2. Moreover, the composite z-score was -0.0784 in test [8]; -0.643 in test [9]; -1.13 in [10]; -1.13 with Albumin (Bos taurus); -0.189 in [12]; -0.155 in [13]. Also, the composite z-score in test [14] is 0.488; in [15], -0.673; in test [16], -0.469; in the test on Sam68 (KHDRBS1), -0.905; in test [17], -0.304; in test [18], -1.59. This molecule showed a z-score in [2] of -1.1. Further, the composite Z-score in test [11] was -0.941 (inactive).
On to `[N-]=[N+]=Nc1ccccc1[C@@H]1OC(c2ccc(OCCCO)cc2)=N[C@]1(CCS(=O)(=O)c1ccccc1)C(=O)O`, for which the composite z-score in test [1] is 1.42; in [3], 0.459; in test [4] it was 1.35; in [5], 0.304; in [6] it was 0.383; in test [7] it was -0.0146. In addition, the composite z-score is -0.0345 in test [8]; 0.677 in test [9]; 1.55 in [10]; 0.829 with Albumin (Bos taurus); 0.416 in test [12]; -0.0323 in test [13]. The composite z-score in test [14] was 0.683; in test [15] it was 1.61; in [16] it was -0.252; in the test on Sam68 (KHDRBS1) it was 1.31; in test [17] it was 0.012; in test [18], 1.15. The molecule also gave a z-score in test [2] of 0.666. Also, the composite Z-score in test [11] is 0.834 (inactive).
As to `COCCOC(=O)N1C(=O)[C@@]2(c3cc(C#CCCO)ccc31)[C@H](c1ccc(O)cc1)N1[C@H](c3ccccc3)[C@H](c3ccccc3)OC(=O)[C@H]1[C@@H]2C(=O)N1CCCCCCC1`, the composite z-score in test [1] turned out to be 0.727; in test [3], 0.811; in test [4] it was 1.51; in test [5] it was 0.425; in test [6], 0.17; in test [7], 0.374. For the same molecule, the composite z-score is -0.295 in [8]; 2.53 in test [9]; 1.92 in [10]; 0.0837 with Albumin (Bos taurus); 0.489 in test [12]; 0.0931 in test [13]. The composite z-score in [14] was determined as 0.431; in test [15], 0.666; in test [16], 0.642; in the test with Sam68 (KHDRBS1), 1.3; in test [17], 0.755; in [18], 1.1. The same molecule displayed a z-score in [2] of -0.407. Moreover, the composite Z-score in test [11] was 1.11 (inactive).
Regarding `O=C1O[C@@H](c2ccccc2)[C@@H](c2ccccc2)N2[C@@H](c3ccccc3OCCO)[C@]3(C(=O)Nc4ccc(C#CC5(O)CCCCCC5)cc43)[C@@H](C(=O)NC[C@H](O)c3ccccc3)[C@H]12`, the composite z-score is 1.41 in test [1]; -0.24 in test [3]; 0.819 in test [4]; 0.923 in test [5]; 0.0912 in [6]; 0.681 in [7]. Moreover, the composite z-score in [8] stood at 1.86; in test [9], 0.0197; in test [10] it was 0.728; with Albumin (Bos taurus) it was 0.644; in [12] it was 0.638; in test [13], 0.0062. Moreover, the composite z-score in test [14] was 0.244; in test [15], 2.29; in [16], 0.146; in the test on Sam68 (KHDRBS1), 1; in test [17], -0.134; in test [18], 0.622. This molecule yielded a z-score in test [2] of -3.23. The composite Z-score in [11] is 1.17 (inactive).
On to `O=C1O[C@H](c2ccccc2)[C@H](c2ccccc2)N2[C@H]1[C@@H](C(=O)NC[C@H](O)c1ccccc1)[C@]1(C(=O)Nc3ccc(C#CC4=CCCCC4)cc31)[C@H]2c1ccc(O)cc1`, for which the composite z-score was 1.38 in test [1]; 0.538 in test [3]; 0.784 in test [4]; -0.566 in test [5]; -0.0403 in test [6]; -0.0146 in test [7]. Besides, the composite z-score in test [8] is 0.0129; in test [9], 0.705; in test [10] it was 1.52; with Albumin (Bos taurus) it was 0.296; in [12] it was 0.0112; in test [13] it was -0.124. Further, the composite z-score is 0.397 in [14]; 1.98 in [15]; 0.826 in test [16]; 1.29 with Sam68 (KHDRBS1); 0.594 in [17]; 1.09 in test [18]. The molecule also yielded a z-score in test [2] of -2.02. The composite Z-score in test [11] was -1.22 (inactive).
